# Experimental data taken from PubChem BioAssay AID651871 (Sanford-Burnham Center for Chemical Genomics, 2012).
# Where “and” joins values, the source holds several entries; their conditions need not be identical. Equal entries are not always repeated.
# Tested on: H9c2
# Experiment: protection of cardiomyocytes from stress damage, SAR follow-up, cell-based, panel, H9c2 and HL-1, ATP luminescence, set 2 (AID 651871);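 also: cells exposed to stressor for 2 h before ATP readout; reference of the scale not given here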
# Conditions: H9c2/HL-1 cardiomyocytes, 2-deoxyglucose stress, with 2-deoxyglucose, run 4, at 79 µM (top of the series)
row,Structure (SMILES),activity (protection/inhibition)
1,CCOC(=O)c1cccc(NC(=O)CNC(=O)c2cc(-c3cc(OC)c(OC)c(OC)c3)nc3ccccc23)c1,87.2%
2,COc1ccc2c(c1OC)C(=O)N1c3ccccc3C(=O)N(Cc3cccc(Cl)c3Cl)C21 (stereo not drawn),57.7% and -8.42%
3,COc1ccc2nc(-c3cc(OC)c(OC)c(OC)c3)cc(C(=O)NCC(=O)Nc3ccc(C(C)=O)cc3)c2c1,80.7%
